# Reference: the supplement of paper PMC6555819
# What was measured:
# Assay in all cases: PBM binding z-score (relative to random genomic background probes); higher = stronger binding; sequences stand for … in GC…GCGATTGACAGCGTAGAATGAAGG
# [1] = system: RARb homodimer (NR concentration 270 nM)
# Summary of the method: (§1)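 Regression normalization was applied to scanned fluorescence from custom Agilent 4×180K protein-binding microarrays. Before scanning, arrays were incubated 1 h with ligand-free nuclear receptor dimers, and binding was detected with antibodies against each partner (one per run). Binding z-scores use the random background probes as reference.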
# [2] = system: RARg:RXRa (NR concentration 270 nM, RXRa partner concentration 90 nM)
# Summary of the method: as §1
# [3] = system: RARg homodimer (NR concentration 270 nM)
# Summary of the method: as §1
# [4] = system: RXRa DBDmut IVT, anti-RXR (DBD mutation: RXRa K156A/R161A, NR concentration 90 nM)
# Summary of the method: as §1
# [5] = system: RXRa homodimer (NR concentration 180 nM)
# Summary of the method: as §1
# [6] = system: THRa:RXRa (NR concentration 90 nM, RXRa partner concentration 90 nM)
# Summary of the method: as §1
# [7] = system: THRa homodimer (NR concentration 90 nM)
# Summary of the method: as §1
# [8] = system: VDR homodimer (NR concentration 270 nM)
# Summary of the method: as §1
Sequence,PBM binding z-score [1],PBM binding z-score [2],PBM binding z-score [3],PBM binding z-score [4],PBM binding z-score [5],PBM binding z-score [6],PBM binding z-score [7],PBM binding z-score [8]
GCTGCTAAGTCAGGTTGGTCAGCTAACGGGTACG,0.212,-0.383,-0.568,-0.027,-0.344,-0.197,-0.581,-0.246
ACTAGCCGGCCAAGTTTGGGTCACTCAAACAAAG,2.27,1.35,1.48,-0.475,0.851,2.15,1.23,0.121
ACTATTATTTGACTTAGGGCAACCGATACGACGC,1.2,1.18,1.35,1.24,0.818,1.18,1.52,1.41
CCTAGTTGGTCAAGGTGACACACGCTATAGGTAC,1.8,1.49,1.74,0.165,1.05,2.06,1.65,0.83
CCAGACTGGTGAAAGGTAACTCAGTCTGGTACGC,0.104,0.0585,-0.236,-0.492,0.524,0.18,-0.494,-0.181
ACTCGTTGGTCAGCTGAGGTCACACACAATTCGG,4.41,4.16,4.25,1.3,4.06,5.18,5.14,3.72
TCATATAGGTAAAAGGTGAAGGTCGGTGTGGTAA,2.64,2.21,1.23,1.73,3.05,1.94,1.05,0.941
CCAGACAGGTGAGAAAGTAACTCAGCCTCGATTA,0.0469,0.0483,0.249,0.169,0.0557,-0.0555,-0.123,-0.255
ACTATTAGTTGACTTAGAGCAACCGATACGACGC,-0.15,0.294,0.597,0.671,0.318,0.0226,0.0225,-0.0313
GCGAGTGGGGCAAAGCAGGTTACCATAAGGTTGG,1.29,0.324,0.332,-0.292,0.339,2.93,0.0981,-0.134
ATACCAAGGTGATGGTGAGGTCGTTGATACTAAC,1.83,1.84,0.644,0.506,1.11,3.24,2.44,2.63
CCAAGTAGGTTATGGGGCATTCAGGCAACGGTGA,0.93,0.634,0.608,0.0857,0.733,0.508,-0.0137,0.318
TAGCCTAGGTCATTCAGAGGCCAGTATAGAAAGC,3.33,5.8,4.01,1.57,2.87,3.14,0.653,1.14
CCAGCTAGGTCAATGGTCAGCTAAAGCAGCTCGC,2.83,3.55,4.15,1.51,2.04,2.1,0.209,0.021
CGTCTAAGTTCAACTAAGGTAACGTAAAGCACGC,3.13,4.18,4.79,4.84,3.54,4.95,2.6,4.24
TGTCAAAGTTCACAGGTAACGTAAGTATCCACAC,4.22,5.7,5.98,3.69,5.48,2.53,-0.165,3.53
GCTGCTAGGTCAGGTTGGTCAGCCAACGGGTACG,2.66,2.78,3.65,0.121,0.819,1.61,0.269,0.768
AGTTAAAGTTCAGGACGAGGTAACGTAAAGCACG,3.04,4.5,4.39,3.27,2.72,3.85,1.96,2.43
TCTGCTAGGTCTACGATGGTCAGCTAATCTGCTA,-0.552,-0.506,-0.409,0.00299,-0.775,-1.43,-1.26,-1.28

Sequence,PBM binding z-score [1],PBM binding z-score [2],PBM binding z-score [3],PBM binding z-score [4],PBM binding z-score [5],PBM binding z-score [6],PBM binding z-score [7],PBM binding z-score [8]
CGTCCAAGGTCCAGGTCAGTGAAAGAGACTCGAA,2.38,1.4,1.92,0.467,0.732,2.22,1.67,0.482
GGAACGAGGGCGAAGTTGATAGCATCTGTCGACG,-0.341,0.0412,0.2,1.17,0.297,-0.192,-0.526,0.152
TCTTGTAGATCAGTAGAGGTTAAGAAAGTGCGCT,1.26,0.475,0.344,0.802,1.24,1.88,-0.288,0.245
CCTTACGGGTCACTGACAGGTTCTAGCATTTGGA,3.15,4.85,4.15,1.95,4.61,2.45,0.145,1.03
GCAGAAAGGTGAAACGCAGGTAACTCAGGGTGGC,1.55,3.22,1.84,0.00146,2.31,2.25,-0.396,-0.808
TCATATAGGTAAGAGGTGAAAGTCGGTGTGGTAA,1.34,1.19,0.66,1.84,1.99,1.69,0.894,0.13
CGAGACAGGTGAAAGGTAACTCAGTCTGGTACGC,0.817,1.2,0.702,-0.262,2.11,0.861,-0.303,-0.342
CCTCGGAGGACAAGAGGAGGTCAGAGCTGCCAGA,2.96,2.87,2.83,0.0626,1.58,2.55,0.679,0.697
TCTGCTAGTTCAACGATGGTCAGCTAATCTGCTA,0.82,0.768,1.03,1.32,0.188,0.928,-1.34,0.129
CAAACTAGGTCACGAAAGGTAAAAGTCGAATGAC,3.34,5.16,5.56,2.02,4.2,4.18,1.49,0.85
GCCGCTAGGTCAGGTTGGTCAGCTAACGGGTACG,2.77,2.62,3.67,0.508,1.1,1.81,0.524,0.312
ATCTCTAGGTAAAGATAGTTCATTGAATGCAAAT,1.46,1.01,0.983,0.467,0.854,1.28,0.302,1.98
AGAATGAGGTTAAGATCAGAGAAACAGAATACAT,0.686,2.05,1.45,0.652,2.36,2.29,0.47,0.291
CGTCAAAGTTCAAATAAGGTAACGTAAAGCACGC,4.02,5.64,6.52,4.78,5.4,5.07,2.01,4.33
CGAACTAGGTCATCCAGGACAGTTAATACATTGA,3,3.93,4.66,2.41,2.99,3.54,2.15,2.37
TAGTCTAGGTCATTGGGCCAGTATAGTACGCATC,3.08,3.92,4.79,1.95,3.26,3.32,1.55,1.87
AGAAGGAGGGCACGCTGAGTTGATAGCAGAGTAG,1.4,1.94,2.17,0.783,1.2,1.13,-0.112,1.04
CGAACTAGGTCAGAATAGGACAGTGAAGGATGAT,2.16,2.58,3.36,0.702,1.3,2.77,0.0202,-0.245
CGTCAAAATTCAAGGTAACGTAACAGAAAGCAGC,0.985,0.175,0.447,-0.0025,0.308,1.64,1.15,0.24

Sequence,PBM binding z-score [1],PBM binding z-score [2],PBM binding z-score [3],PBM binding z-score [4],PBM binding z-score [5],PBM binding z-score [6],PBM binding z-score [7],PBM binding z-score [8]
TCATATAGGTAAAACAGGTGAAAGTCGGCATCTA,0.437,0.572,0.226,1.71,1.1,0.827,0.0853,-0.37
CCGAGTAGGTTATGGGGCATTTAGGCAACGGTGA,0.777,0.488,0.435,0.127,0.632,0.429,0.289,-0.135
GGAACGAGGGCATTCGAGTTGATAGCTTGGCGAT,0.679,1.02,1.33,3.13,0.592,3.17,-0.698,3.03
ATATGTAGGTTACATTCGGGTCATTCAGGCTATG,2.86,3.72,2.05,1.74,3.03,3.99,3.23,3.31
CGTCCAAGGTCAAGGTCAGTGACAGAGACTCGAA,5.06,6.76,7.62,3.72,6.77,4.35,3.7,3.35
CCTTCCGGGTCAAGGTTATAGCACGGGTGGTACG,3.39,4.76,4.46,0.695,4.97,3.73,2.35,1.72
CTCGAAAGGTCGGTTTAGGTGAGTATACGGATAA,1.77,2.33,2.31,1.26,1.8,4.51,0.786,1.04
CGTCAAAGTTCAACTAAGGTAACGTGAAGCACGC,4.14,6.07,6.8,4.62,5.49,5.14,1.68,3.84
CCAGACAGGTGAGAAGGTTACTCAGCCTCGATTA,1.63,1.67,1.13,0.518,1,0.657,0.115,0.152
CGTCCAAGGTCAGCAGGTCAGTCAAAGCGACGTG,5,6.35,7.05,2.69,4.85,3.74,2.35,2.03
AGTCAAAGTTCAGCTAGGTAACGTAAGATATGCT,3.28,4.23,5.17,3.2,2.96,2.46,0.0376,2.26
TGAATGAGGTTAAAGATAAGGGAACGTGGCGTCG,0.5,2.21,1.32,1.25,2.88,2.37,0.283,0.766
TCTGCTAGGTCAGTTAGTCAGCTAACGAGCTGCC,1.99,2.4,3.3,0.561,0.813,0.906,-0.364,-0.726
TGAATGAGGTTAGAAGATCAGGGAACGTTGCAAA,0.0495,0.98,0.936,-0.437,1.17,1.13,-0.107,-0.169
CCGAATGGGGCATAAGGTTACCATAAGCCAGCCC,1.7,1.67,1.03,-0.221,1.49,2.1,1.45,-0.245
AGAATGAGGTTACCAAAGAGCAGGGAAACGCTTG,0.563,1.8,1.43,0.987,2.24,2.73,0.573,0.0969
TCATATAGGTAAATGGTGAAAGTCGGTGTGGTAA,0.19,0.0436,-0.12,1.83,0.476,0.0433,0.202,0.415
CGAACTAGGTCATACAGGACAGTGAATACATTGA,2.68,3.77,4.03,2.32,2.68,2.83,1.2,1.57
